{"source": "ChEMBL document CHEMBL1201862", "about": "“PubChem BioAssay data set” (2004)", "note": "The campaign covered roughly 44,000 sequences. About 2,900 (6.6%) were called active. Rule as the data show it: active = GI50 up to about 1.1 µM and inactive = higher. The list is a sample of the results. Results with a measured potency or affinity are listed apart.", "data": [{"test_system": "NCI/ADR-RES", "units": {"GI50": "µM"}, "values": [{"substance": "CISPLATIN, CHEMBL11359", "GI50": 4.93}, {"substance": "[Bis(aminomethyl)tetramethylenesilane]dichloropaltinum(II), CHEMBL2146205", "GI50": 5.22}, {"substance": "[Bis(aminomethyl)tetramethylenesilane]tetrachloropaltinum(IV), CHEMBL2146189", "GI50": 5.69}, {"substance": "[Bis(aminomethyl)pentamethylenesilane]tetrachloropaltinum(IV), CHEMBL2146204", "GI50": 1.91}, {"substance": "[Bis(aminomethyl)pentamethylenesilane]dichloropaltinum(II), CHEMBL2146202", "GI50": 14.3}, {"substance": "[Bis(aminomethyl)dimethylsilane]tetrachloroplatinum(IV), CHEMBL2146190", "GI50": 15}]}]}
